Assay results published in PubChem BioAssay AID463212 (Sanford-Burnham Center for Chemical Genomics, 2010).
Screen size: about 330,000 compounds; about 4,400 (1.3%) were called active.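 Rule for the calls: active = growth inhibition of the mutant yeast at or above 50%; inactive = the rest.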 The entries come from a sample that favours actives as a whole.

Experiment: growth inhibition of tim23-1 ts yeast – luminescence, uHTS, primary screen (AID 463212);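 note: temperature-sensitive mutant grown at 25 °C; plate controls were DMSO-treated mutant yeast for no effect and medium wells lacking yeast for full effect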
Conditions: S. cerevisiae tim23-1 growth, BacTiter-Glo luminescence, 24 h; at 20 µM; hits give high values
For `COc1cccc2c1CCC(NC(C)=O)C2=O` (stereo not drawn), the inhibition was 0.522% (inactive). In the case of `COc1ccc(-c2onc(C)c2-c2ccc3c(c2)OCCO3)c(O)c1`, the inhibition is reported as 28.1% (inactive). With `Cc1cc(C)cc(OCC(=O)O/N=C(\N)Cc2ccc([N+](=O)[O-])cc2)c1` the inhibition was 26.9% (inactive). In the case of `CC(C)OC(=O)Cn1nc(C(F)(F)F)c2c1CCCC2`, the inhibition is reported as -5.77% (inactive). With `Cc1cc(Nc2ccccc2)n(C(=O)c2ccc(N)cc2)n1` the inhibition was 57.6% (active). For `CC(C)(C)NC(=O)CSc1nnc(NC(=O)CCc2ccccc2)s1`, the inhibition was 8.92% (inactive). In the case of `O=C(c1cc2ccccc2o1)N1CCN(Cc2ccccc2)CC1`, the inhibition is reported as 12.6% (inactive). With `CC(C)N(C(=O)[C@H]1C[C@H](CC(=O)NC(C)(C)C)C(=O)N2CCc3c([nH]c4ccc(Cl)cc34)[C@]12C)C(C)C` the inhibition was 43.7% (inactive). For `CCN(C(=O)COC(=O)C1CCN(S(=O)(=O)c2ccc(C)c(C)c2)CC1)C1CCS(=O)(=O)C1` (stereo not drawn), the inhibition was 0.758% (inactive). With `CCOc1ccc(CCNC(=O)COC(=O)CCS(=O)(=O)c2ccc(C)cc2)cc1OCC` the inhibition was 8.24% (inactive). For `CCOC(=O)c1cc2cc(-c3c(C(=O)OCC)oc4cc(O)cc(O)c4c3=O)ccc2o1`, the inhibition was 14.3% (inactive). For `COc1cc(/C=N/NC(=O)CNC(=O)c2ccncc2)ccc1OC(C)=O`, the inhibition was -0.262% (inactive). For `CC[C@]1(C(=O)OC)[C@H]2C(=O)N(Cc3ccccc3)C(=O)[C@H]2[C@H]2CN=C(SCc3ccccc3)N21`, the inhibition was 37.7% (inactive). In the case of `O=[N+]([O-])c1ccc(C=Nc2ccc(Cl)cc2Cl)s1`, the inhibition is reported as 60.2% (active). With `CC(C)NC(=O)NNc1c(Cl)cncc1Cl` the inhibition was 2.69% (inactive). With `O=C(COc1ccccc1F)Nc1nc(-c2ccccn2)cs1` the inhibition was 28.7% (inactive). For `CCOc1cc2[nH]c(=S)n(CCN3CCCCC3C)c(=O)c2cc1OCC` (stereo not drawn), the inhibition was 14.8% (inactive). In the case of `CC(OC(=O)c1ccc([N+](=O)[O-])cc1)C(=O)NCC1CCCCC1` (stereo not drawn), the inhibition is reported as 3.5% (inactive). With `COc1ccc(NC(=O)C2=C(C)NC(=O)NC2c2ccccc2[N+](=O)[O-])cc1` (stereo not drawn) the inhibition was 1.02% (inactive). For `CC(C)(C)c1ccc(C(=O)NNC(=O)Cc2ccccc2)cc1`, the inhibition was 8.91% (inactive). For `CN1CCN(C(CNS(=O)(=O)c2cccs2)c2cccnc2)CC1` (stereo not drawn), the inhibition was 7.24% (inactive). With `Cc1cccc(-c2nc3ccc(C(=O)NCCN4CCN(C)CC4)cc3nc2-c2cccc(C)c2)c1` the inhibition was 25.1% (inactive). In the case of `CC(C)CCNC(=O)c1ccc2c(Cl)c3c(nc2c1)CCC3`, the inhibition is reported as 43.3% (inactive). In the case of `Cc1ccccc1C(=O)NC(=S)NC1CC1`, the inhibition is reported as 56.1% (active). With `CC(=O)C[C@@H](O)CC(=O)[C@H]1OC(=O)CCCCCCc2ccccc21` the inhibition was 12.8% (inactive). In the case of `COc1ccc(N=Nc2c(-c3ccc(OC)cc3)[nH]oc2=O)cc1`, the inhibition is reported as 2.46% (inactive). With `O=C(N/N=C/c1cccnc1)c1ccc(NC(=O)c2ccc(F)cc2)cc1` the inhibition was 4.04% (inactive). In the case of `O=C(CN1CCOCC1)N/N=C/c1ccc(-c2ccc(Br)cc2)o1`, the inhibition is reported as 1.87% (inactive). With `Cc1ccc(S(=O)(=O)N[C@@H](Cc2ccccc2)C(=O)N2CCC(C(=O)N[C@H](C(=O)O)C(C)O)CC2)cc1` (stereo partly drawn) the inhibition was 0.987% (inactive). In the case of `Cc1nc2ccccc2nc(=O)c1NNc1ccc([N+](=O)[O-])cc1`, the inhibition is reported as -14.3% (inactive). For `Cc1c(Cl)cccc1NC(=O)CSc1ccc(-c2cccnc2)nn1`, the inhibition was 2.22% (inactive). For `COC(=O)c1cccc(N(C(=O)CNC(=O)c2cccs2)C(C(=O)NCC2CCCO2)c2ccc(OC)c(OC)c2)c1` (stereo not drawn), the inhibition was 0.773% (inactive). For `O=C(CN(C(=O)c1csnn1)c1ccc(Br)cc1)NC1CCCC1`, the inhibition was 6.83% (inactive). With `COc1ccc(-n2c(SCC(=O)Nc3ccc4c(c3)OCO4)nnc2C(C)N2CCCCC2)cc1` (stereo not drawn) the inhibition was 0.001% (inactive). In the case of `CCc1ccccc1NC(=O)CN(c1ccc(OC)cc1OC)S(=O)(=O)c1ccccc1[N+](=O)[O-]`, the inhibition is reported as 50.4% (active). With `CCCCCCc1ccc(O)cc1O` the inhibition was 62.8% (active). For `CC1(c2ccccc2)CC(C)(C)N(C(=O)c2cc([N+](=O)[O-])cc([N+](=O)[O-])c2)c2ccccc21` (stereo not drawn), the inhibition was 4.81% (inactive). In the case of `CC(=O)Nc1ccc(N2C(=O)CC(Sc3nccc(C)n3)C2=O)cc1` (stereo not drawn), the inhibition is reported as 10.2% (inactive). With `Oc1c(Cl)cc(Cl)cc1/C=N/c1ncn[nH]1` the inhibition was 31.4% (inactive). With `CSc1ccc(S(=O)(=O)NC2CCCCC2)cc1` the inhibition was 31.1% (inactive). With `CC1(C)C=Cc2c(ccc3c2OC[C@@H](c2ccc(O)cc2O)C3)O1` the inhibition was 81.8% (active). For `Cc1ccc(/C(N)=N/OC(=O)COc2ccc(Cl)c(C)c2)cc1`, the inhibition was 24.2% (inactive). For `N#CC(Cc1cc2ccccc2n1S(=O)(=O)c1ccccc1)OCc1ccccc1` (stereo not drawn), the inhibition was 30.3% (inactive). For `COc1cc(Br)cc(/C=N/c2ncn[nH]2)c1O`, the inhibition was 72.2% (active). For `O=C(COc1ccc(Cl)cc1Cl)N/N=C/c1ccccn1`, the inhibition was 39% (inactive). For `COCCOCCn1cnc2ccccc21`, the inhibition was 2.15% (inactive). In the case of `O=C(NC1(C(F)(F)F)NC(=O)N(C2CCCCC2)C1=O)c1ccco1` (stereo not drawn), the inhibition is reported as 14.4% (inactive). For `CC(C)NC(=O)/C(C#N)=C\c1ccc(N(C)C)c(Br)c1`, the inhibition was 61% (active). With `Cc1ccoc1C(=O)Nc1cccc(Oc2ccccc2)c1` the inhibition was 77.9% (active). In the case of `CCOc1ccc(NC(=O)CCC(=O)N/N=C/c2ccc([N+](=O)[O-])s2)cc1`, the inhibition is reported as 79.1% (active). In the case of `O=C1C(=O)N(CC2COc3ccccc3O2)c2ccccc21` (stereo not drawn), the inhibition is reported as 72.4% (active). In the case of `O=C(O)Cn1c(Cc2ccccc2)nc2ccccc21`, the inhibition is reported as -1.32% (inactive). For `CCc1[nH]nc(C(=O)N2CCCC(CNS(=O)(=O)c3cccs3)C2)c1C` (stereo not drawn), the inhibition was 0.752% (inactive). In the case of `COc1ccc(C(C(=O)NCC2CCCO2)N(C(=O)Cn2nnc3ccccc32)c2ccc(NC(C)=O)cc2)cc1OC` (stereo not drawn), the inhibition is reported as 15.6% (inactive). In the case of `CCN1CCc2nc(NC(=O)c3cc(F)c(F)cc3Cl)sc2C1`, the inhibition is reported as 4.64% (inactive). For `CN(C)NC(=O)c1csnc1-c1c(Cl)cccc1Cl`, the inhibition was -15.4% (inactive). With `CCCOc1ccc(CN(CCO)CCO)cc1C(=O)OC` the inhibition was 1.64% (inactive). In the case of `Cc1ccc(S(=O)(=O)c2c[nH]c3ccc(C)cc3c2=O)cc1`, the inhibition is reported as -5.69% (inactive).
